Source: the OligoGym collection

biological target: ETS1; assay: pooled miR-30 sensor sort-seq; sequence = guide strand; details: shRNA

Going from TTTTTGTCGTAATAGTAGCGTA to TAACTTGATATGGTTTCACATC, the sensor-assay potency score (higher = more potent) falls from -0.88 to -1.41.

First: TTGTTTGATAGCAAAGTAGTCA
Second: ATAGCTAATGAAGTAATCCGAG
The sensor-assay potency score (higher = more potent) of the first is lower: -0.385 for the first, -0.147 for the second.

First: TAGAGTGATAGGTAAATAGTTC
Second: TATCGTAGCTCTCTATGCTTTC
The sensor-assay potency score (higher = more potent) of the first is lower: -0.916 for the first, -0.783 for the second.

biological target: EYA3; assay: as above; details: shRNA

Going from TAGTCTGACCTGTGACTCCAAA to TTTGGTAGCACTATAGATGTTC, the sensor-assay potency score (higher = more potent) rises from -0.964 to 0.549.

Compared with TTGACTTATAGTTTGCTCTCCT, TATAATCATTGGATGAGCGAGG is lower in sensor-assay potency score (higher = more potent): 0.627 for the first, -0.793 for the second.

Compared with TAATCCTGGTTTGAGATGCTGG, TAGTCCATATAGGAGAACCTTG is lower in sensor-assay potency score (higher = more potent): -0.375 for the first, -1.31 for the second.

First: TTTACTTGGTGTAGTCTGGGAC
Second: TCTGGTATTGAGTCTGTCCAGG
The sensor-assay potency score (higher = more potent) of the first is lower: -0.478 for the first, -0.468 for the second.

Going from TAGTTTGCTCTCCTGATTCCTG to TTAATCTCTGCAGTGCTTCCTT, the sensor-assay potency score (higher = more potent) rises from -0.14 to 0.585.

Compared with TTGAGTCTGCTGTAGTGTCTGG, TAGATTTCTCTCACTTTCCGGT is higher in sensor-assay potency score (higher = more potent): -0.331 for the first, 0.197 for the second.

First: TAGTGTCTGGTATTGAGTCTGT
Second: TTCTAATTCACTGTCTTGGGAA
The sensor-assay potency score (higher = more potent) of the first is lower: -0.308 for the first, -0.169 for the second.

Compared with TTGCTAGTCATGTTTTTCCTGG, TTGCTCTCCTGATTCCTGCATC is higher in sensor-assay potency score (higher = more potent): -0.514 for the first, -0.293 for the second.

Going from TTTAATGCAGTTCCTAACCAGG to TTCTGCTCTTAATCTCTGCAGT, the sensor-assay potency score (higher = more potent) rises from -1.16 to -0.462.

First: ATCACTGTTAGTCTGACCTGTG
Second: TTTTCCTGGACTGATCATCAGT
The sensor-assay potency score (higher = more potent) of the first is higher: 0.133 for the first, -0.683 for the second.

First: TTGTGAGGTATAATCATTGGAT
Second: TTAGTCTGACCTGTGACTCCAA
The sensor-assay potency score (higher = more potent) of the first is lower: -0.583 for the first, -0.459 for the second.

In the case of TTTCTTCCATTGTTAAACCTGA, the sensor-assay potency score (higher = more potent) is reported as -0.4.

biological target: F2R; assay: as above; details: shRNA

First: TACACCACAGCCAGAAACCGGT
Second: TTACTTGCCATCAACTGCCCAC
The sensor-assay potency score (higher = more potent) of the first is lower: -0.606 for the first, -0.043 for the second.

First: TTTCTGGCCAATCTGTGTCTGA
Second: TACACATACATCACACTCTATG
The sensor-assay potency score (higher = more potent) of the first is higher: -0.414 for the first, -1.1 for the second.

First: TAACACCGTCATCTCGTCCTGT
Second: TTCCTGAGAAGAAATGACCGGG
The sensor-assay potency score (higher = more potent) of the first is lower: -0.174 for the first, 0.496 for the second.

Going from AAACACTAGAACTTCTACGCAC to TATCACATTCTGCTTTGCCAGT, the sensor-assay potency score (higher = more potent) falls from 0.254 to -0.848.

Compared with TAATAACTTAAACCTTGCCGTC, TTATTGATGGAGACTAATCTGT is higher in sensor-assay potency score (higher = more potent): -1.01 for the first, -0.475 for the second.

TTATTCAGGTTACTAGAGCAGG gave a sensor-assay potency score (higher = more potent) of -0.622.
